Laboratory results from the supplement of paper PMC10981050.
Where “and” joins values, the source holds several entries; their conditions need not be identical. Equal entries are not always repeated. Structures can show the parent of a compound that is named as a salt.

Tests used:
Test in all cases: cell viability relative to vehicle control; higher = less cytotoxic
Details in all cases: 10 µM
K562 = tested on: K562
Outline: (§1)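 Mutant clones made by CRISPR editing and their isogenic wild-type counterparts, from four leukaemia lines, were exposed to a single 10 µM dose of each library compound for 48 h. The supernatant was then removed and CellTiter-Glo luminescence was read. Viability was reported as percent of the on-plate vehicle control.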

MARIMO = tested on: MARIMO
Outline: as §1

MOLM14 = tested on: MOLM14
Outline: as §1

OCI-AML2 = tested on: OCI-AML2
Outline: as §1

| SMILES | cell viability (K562; SRSF2 genotype: SRSF2 P95H/wt) | cell viability (K562; SRSF2 genotype: SRSF2 wt/wt) | cell viability (MARIMO; SRSF2 genotype: SRSF2 P95H/wt) | cell viability (MARIMO; SRSF2 genotype: SRSF2 wt/wt) | cell viability (MOLM14; SRSF2 genotype: SRSF2 P95H/wt) | cell viability (MOLM14; SRSF2 genotype: SRSF2 wt/wt) | cell viability (OCI-AML2; SRSF2 genotype: P95H/wt) | cell viability (OCI-AML2; SRSF2 genotype: wt/wt) |
| --- | --- | --- | --- | --- | --- | --- | --- | --- |
| CNC(=O)c1c(F)cccc1Nc1nc(Nc2cc3c(cc2OC)CCN3C(=O)CN(C)C)nc2[nH]ccc12 | 6.79% and 7.34% | 5.25% | 46.2% | 38.8% | 0.66% | 0.35% | 0.91% | 1.46% |
| CC(C)Oc1ccc(-c2nc(-c3cccc4c3CC[C@@H]4NCCO)no2)cc1C#N [Ozanimod (RPC1063)] | 34% and 30.5% | 30.6% | 27.3% | 32.2% | 38.6% | 40.5% | 29% | 34.4% |
| OCCOCCN1CCN(Cc2cccc(Oc3ccccc3)c2)CC1 | 97.6% and 99.2% | 94% | 90% | 99.3% | 94.5% | 99.8% | 84% | 93.8% |
| O=C(O)Cc1ccc2c(c1)C(=O)c1ccccc1CO2 [Isoxepac] | 104% | 105% | 106% | 105% | 100% | 105% | 105% | 105% |
| CN(Cc1cnc2nc(N)nc(N)c2n1)c1ccc(C(=O)N[C@@H](CCC(=O)O)C(=O)O)cc1 [Abitrexate (Methotrexate)] | 99.8% and 103% | 45.1% | 93% | 93.5% | 103% | 74% | 99.2% | 96.9% |
| O=C(O)c1ccc(NC(=O)[C@H](Cc2ccc(O)cc2)NC(=O)c2ccccc2)cc1 [bentiromide] | 103% and 106% | 106% | 112% | 111% | 95.6% | 104% | 110% | 96.2% |
| O=C(NC(NC(=S)Nc1ccc(F)c([N+](=O)[O-])c1)C(Cl)(Cl)Cl)C(c1ccccc1)c1ccccc1 (configuration not stated) | 6.8% and 10.6% | 17.6% | 35.5% | 30.2% | 1.5% | 4.68% | 1.61% | 4.06% |
| CC(C(=O)O)c1ccc2c(c1)Cc1cccnc1O2 (configuration not stated) [Pranoprofen] | 105% and 106% | 110% | 110% | 107% | 102% | 105% | 112% | 106% |
| O=C(c1cc(Cc2n[nH]c(=O)c3ccccc23)ccc1F)N1CCN(C(=O)C2CC2)CC1 | 92.6% and 101% | 97.2% | 84% | 96.1% | 59.4% | 31% | 44.6% | 58% |
| CC1(C)CC[C@]2(C(=O)O)[C@H](O)C[C@]3(C)C(=CC[C@@H]4[C@@]5(C)CC[C@H](O)C(C)(C)[C@@H]5CC[C@]43C)[C@H]2C1 [Echinocystic acid] | 93.8% and 87.5% | 89% | 87.1% | 99.2% | 85.1% | 90.4% | 82.8% | 94.6% |
| O=c1cc(-c2ccc(O)cc2)oc2cc(O)c(O)c(O)c12 [Scutellarein] | 92% and 86.2% | 95% | 102% | 91.3% | 107% | 103% | 102% | 97% |
| CC(C)=CCC[C@](C)(O[C@@H]1O[C@H](CO[C@@H]2OC[C@@H](O)[C@H](O)[C@H]2O)[C@@H](O)[C@H](O)[C@H]1O)[C@H]1CC[C@]2(C)[C@@H]1[C@H](O)C[C@@H]1[C@@]3(C)CC[C@H](O[C@@H]4O[C@H](CO)[C@@H](O)[C@H](O)[C@H]4O[C@@H]4O[C@H](CO)[C@@H](O)[C@H](O)[C@H]4O)C(C)(C)[C@@H]3CC[C@]12C [Ginsenoside Rb3] | 101% and 96.7% | 108% | 103% | 103% | 109% | 102% | 101% | 101% |
| CCn1cc(C(=O)O)c(=O)c2cc(F)c(N3CCNCC3)nc21 [Enoxacin (Penetrex)] | 111% and 106% | 108% | 109% | 111% | 105% | 110% | 112% | 105% |
| COc1cc2c(Nc3ccc(NC(=O)c4ccccc4)cc3)ncnc2cc1OCCCN1CCOCC1 | 67.2% and 92% | 79.4% | 62.5% | 72% | 17.9% | 10.3% | 16.4% | 22.1% |
| CC#CC(=O)N1CC[C@@H](n2c(=O)n(-c3ccc(Oc4ccccc4)cc3)c3c(N)ncnc32)C1 [ONO-4059 (GS-4059) hydrochloride] | 91% and 102% | 95.7% | 97.2% | 107% | 91.4% | 95.8% | 91% | 88.9% |
| OC[C@@H](O)[C@@H](O)[C@H](O)[C@H](O)CO [D-Mannitol (Osmitrol)] | 98% and 97.7% | 106% | 107% | 116% | 107% | 109% | 97% | 100% |
| CC1(COc2ccc3c(c2)ncn3-c2ccc3cccc(N4CCC(N)CC4)c3n2)COC1 | 84.9% and 68.8% | 71.4% | 5.64% | 16.6% | 5.66% | 1.2% | 14.6% | 13% |
| CN(C)C(=O)[C@H](O)[C@H](Cc1ccccc1)NC(=O)c1cc2cc(Cl)ccc2[nH]1 | 92.2% and 98.4% | 98% | 95.3% | 98.2% | 88.9% | 104% | 90% | 84.7% |
| CC[C@@H]1[C@H]2CCCCN3[C@H]2[C@H](C[C@H]3[C@@H]2C[C@H](C)C(=O)O2)[C@@H]2[C@H]1OC(=O)[C@H]2C [Tuberostemonine] | 84.4% and 95% | 88.8% | 83.6% | 89.3% | 64% | 97.8% | 107% | 100% |
